# Reference: PubChem BioAssay (NCATS)
# Inconclusive results are not listed. The source made the active and inactive calls. The call rests on the fitted dose curve; in most records, active means well fitted cell-killing curve with a large enough effect; inconclusive means small, poorly fitted or top-dose-only effect; inactive means flat fitted curve, though single readings scatter.
# Test: NCATS anti-infectives library activity on HEK293 viability as a counter-qHTS vs the C. elegans viability qHTS (AID 1745854)
# Conditions: HEK293 viability counter-screen; series mostly up to 41.8 µM; activity change, negative = cytotoxicity: at the top concentration
# Description: Assay Development and Screening Technology Laboratory (ADST)
# National Center for Advancing Translational Sciences (NCATS), Rockville, MD
# National Institute of Health (NIH), Bethesda, Maryland
# Caenorhabditis elegans has helped elucidate the evolutionarily conserved genetics underlying pathways and cellular processes implicated in human disease and may be ideally positioned to reveal novel pharmacological properties of exiting drugs. The organism's short life cycle and microscopic size is applicable to the technical requirements of high-throughput screening. Here a quantitative high-throughput screening (qHTS)-based forward chemical biology platform has been developed using C. elegans. 384-well microtiter plate laser scanning cytometry was used in the rapid detection and quantification of the fluorescent protein-encoded phenotype to score worm viability. In a proof-of-concept study, the pharmacological qHTS profile obtained from a library of 643 anti-infective compounds.
# 1. Inglese, J., Auld, D. S., Jadhav, A., Johnson, R. L., Simeonov, A., Yasgar, A., Zheng, W., and Austin, C. P. (2006) Quantitative high-throughput screening: A titration-based approach that efficiently identifies biological activities in large chemical libraries, P Natl Acad Sci USA 103, 11473-11478.
# 2. Auld, D. S., Johnson, R. L., Zhang, Y. Q., Veith, H., Jadhav, A., Yasgar, A., Simeonov, A., Zheng, W., Martinez, E. D., Westwick, J. K., Austin, C. P., and Inglese, J. (2006) Fluorescent protein-based cellular assays analyzed by laser-scanning microplate cytometry in 1536-well plate format, Method Enzymol 414, 566-589.
# 3. Zuck, P., Lao, Z., Skwish, S., Glickman, J. F., Yang, K., Burbaum, J., and Inglese, J. (1999) Ligand-receptor binding measured by laser-scanning imaging, Proc Natl Acad Sci U S A 96, 11122-11127.
# PROTOCOL TABLE (as described by Inglese J, Shamu CE and Guy RK. 2007)
# SEQUENCE No. (e.g., 1, 2, 3, etc.); […] (e.g., C. elegans, Compounds, Incubation, Read, etc.); VALUE and DESCRIPTION.
# 1. Compounds. Library compounds and digitonin control added at 25 nL per well to 7 assay ready 1536-well Greiner white/solid bottom high base, TC plates and two DMSO control plates, transferred by Echo acoustic dispenser.
# 2. Cells. Seed 1500 HEK293 per well in 6 uL into assay ready Greiner 1536-well plates.
# 3. Incubation. Incubate plated cells with compounds at 37C in 5% CO2, 95% RH for 24 hr.
# 4. Reagent. Add 4 uL of CellTiter-Glo reagent from Promega per well of Greiner 1536-well plates with BioRAPTR FRD.
# 5. Incubation. Incubate treated cells at room temperature for 10 min., protect from light.
# 6. Detector. CellTiter-Glo luminescence measured using CCD-based camera (Viewlux) with settings as follows: Exposure, 1 sec; Gain, High; Speed, Slow; Binning, 2X.
# NOTES (numbers refer to Sequence numbers above; values are from representative experiments)
# 1. NIH Anti-Infectives library pre-dispensed into 7 assay ready 1536-well Greiner white/solid bottom high base, TC plates with Echo 555 acoustic dispenser. Most compounds dispensed at 10 mM high concentration and plated in 7-pt 1:5 inter-plate titration at 25 nl / well for a final assay concentration range of 41.7 uM - 2.7 nM. Two 1536-well Greiner assay plates of DMSO plated as screening controls to be read at the beginning and the end of the screen. Controls included DMSO vehicle control added at 25 nl/well to each well of column 1 and […] (83.3 uM final assay concentration), and Digitonin titrated 1:2 at 25 nl/ well to column 4 in duplicate for a final assay concentration range of 83.3 uM - 2.5 nM.
# 2. HEK293 cells grown for 48 hr in one T175 culture flask in DMEM high glucose media supplemented with 10% FBS and 1% Pen/Strep antibiotic. Cells trypsinized and diluted in 10 ml supplemented media, strained through 40 µm cell strainer, and diluted to a total volume of 40 ml with supplemented media. […]
# On the % scale 0 is the no-effect control and ±100 the full control effect; potency means the concentration at half of the fitted maximal effect.
SMILES,"activity change, negative = cytotoxicity",Potency
CCN[C@H]1C[C@H](C)S(=O)(=O)c2sc(S(N)(=O)=O)cc21,-18.2% (inactive),
O=P(O)(O)C(O)(Cc1cccnc1)P(=O)(O)O,8.26% (inactive),
CC(C)(Sc1cc(C(C)(C)C)c(O)c(C(C)(C)C)c1)Sc1cc(C(C)(C)C)c(O)c(C(C)(C)C)c1,-3.63% (inactive),
C1CCC(C(CC2CCCCN2)C2CCCCC2)CC1 (configuration not stated),,15.8 µM (active)
Cc1oc(=O)oc1CN1CCN(c2cc3c(cc2F)c(=O)c(C(=O)O)c2n3C(C)S2)CC1 (configuration not stated),-17.4% (inactive),
CCOC(=O)c1ccc(OC(=O)CCCCCN=C(N)N)cc1,1.79% (inactive),
O=S(=O)(c1cccc2cnccc12)N1CCCNCC1,7.83% (inactive),
Clc1ccccc1CN1CCc2sccc2C1,-15.8% (inactive),
NC(=O)c1cccc(N)c1,-23.6% (inactive),
Nc1nc(=S)c2[nH]cnc2[nH]1,,3.55 µM (active)
CC(C)Cn1cnc2c(N)nc3ccccc3c21,-11.8% [at 18.2 µM] (inactive),
Cc1ccnc2c1NC(=O)c1cccnc1N2C1CC1,13.5% (inactive),
CC(=O)Oc1ccccc1C(=O)Nc1ncc([N+](=O)[O-])s1,10.6% (inactive),
CC(N)C12CC3CC(CC(C3)C1)C2 (configuration not stated),-21.8% (inactive),
COc1ccccc1OCC(O)COC(N)=O (configuration not stated),-1.27% (inactive),
Cc1nnc(C(=O)NC(C)(C)c2nc(C(=O)NCc3ccc(F)cc3)c(O)c(=O)n2C)o1,-10.2% (inactive),
O=C(N[C@H](CO)[C@H](O)c1ccc([N+](=O)[O-])cc1)C(Cl)Cl,-23.1% (inactive),
